# Experimental data published in article PMC5540273 (PLoS ONE, 2017).
# Like-named read-outs stand apart in the source and are kept apart here.
# Tests used:
# Conditions in all cases: n = 1
# ANKK1 = test system: ANKK1
# ARK5 = test system: T1, ARK5
# T1 construct: gene NUAK1
# ASK1 = test system: T2, ASK1
# T2 construct: gene MAP3K5
# ASK2 = test system: T3, ASK2
# T3 construct: gene MAP3K6
# AURKA = test system: AURKA
# AURKB = test system: AURKB
# AURKC = test system: AURKC
# AXL = test system: AXL
# BIKE = test system: T4, BIKE
# T4 construct: gene BMP2K
# BLK = test system: BLK
# BMPR1A = test system: BMPR1A
# BMPR1B = test system: BMPR1B
# BMPR2 = test system: BMPR2
# BMX = test system: BMX
# BRAF = test system: BRAF
# BRK = test system: T5, BRK
# T5 construct: gene PTK6
# BRSK1 = test system: BRSK1
# BRSK2 = test system: BRSK2
# BTK = test system: BTK
# BUB1 = test system: BUB1
# [1] = concentration: 1 μM, replicates: in singlicate
# 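Also: KINOMEscan kinase panel screen.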
smiles,measurement,setting,value
Cc1cc(-c2ccc3c(c2)CC[C@@H](N[C@@H](C)c2ccccc2)C3)cnc1N.Cl [GW412617],%Inh,ANKK1; [1],69%
same,%Inh,ARK5; [1],13%
same,%Inh,ASK1; [1],33%
same,%Inh,ASK2; [1],0%
same,%Inh,AURKA; [1],0%
same,%Inh,AURKB; [1],35%
same,%Inh,AURKC; [1],26%
same,%Inh,AXL; [1],33%
same,%Inh,BIKE; [1],40%
same,%Inh,BLK; [1],13%
same,%Inh,BMPR1A; [1],0%
same,%Inh,BMPR1B; [1],0%
same,%Inh,BMPR2; [1],0%
same,%Inh,BMX; [1],50%
same,%Inh,BRAF; [1],1%
same,%Inh,BRK; [1],22%
same,%Inh,BRSK1; [1],0%
same,%Inh,BRSK2; [1],0%
same,%Inh,BTK; [1],0%
same,%Inh,BUB1; [1],17%
Cc1ccc(NC(=O)Nc2cccc(C(F)(F)F)c2)cc1 [GSK955403],%Inh,ANKK1; 1 µM,0%
same,%Inh,ARK5; 1 µM,0%
same,%Inh,ASK1; 1 µM,20%
same,%Inh,ASK2; 1 µM,0%
same,%Inh,AURKA; 1 µM,0%
same,%Inh,AURKB; 1 µM,0%
same,%Inh,AURKC; 1 µM,19%
same,%Inh,AXL; 1 µM,0%
same,%Inh,BIKE; 1 µM,4%
same,%Inh,BLK; 1 µM,0%
same,%Inh,BMPR1A; 1 µM,94.6%
same,%Inh,BMPR1B; 1 µM,0%
same,%Inh,BMPR2; 1 µM,1%
same,%Inh,BMX; 1 µM,0%
same,%Inh,BRAF; 1 µM,0%
same,%Inh,BRK; 1 µM,0%
same,%Inh,BRSK1; 1 µM,0%
same,%Inh,BRSK2; 1 µM,0%
same,%Inh,BTK; 1 µM,0%
same,%Inh,BUB1; 1 µM,0%
Cc1cccc(-c2nc(C)cc(Nc3ccncc3)n2)n1 [GSK257997],%Inh,ANKK1; [1],0%
same,%Inh,ARK5; [1],0%
same,%Inh,ASK1; [1],0%
same,%Inh,ASK2; [1],0%
same,%Inh,AURKA; [1],21%
same,%Inh,AURKB; [1],0%
same,%Inh,AURKC; [1],13%
same,%Inh,AXL; [1],7%
same,%Inh,BIKE; [1],21%
same,%Inh,BLK; [1],32%
same,%Inh,BMPR1A; [1],14%
same,%Inh,BMPR1B; [1],0%
same,%Inh,BMPR2; [1],2%
same,%Inh,BMX; [1],27%
same,%Inh,BRAF; [1],0%
same,%Inh,BRK; [1],2%
same,%Inh,BRSK1; [1],0%
same,%Inh,BRSK2; [1],0%
same,%Inh,BTK; [1],0%
same,%Inh,BUB1; [1],9%
Cc1ccc(C(=O)Nc2ccc(Nc3ccnc4cc(-c5ccccn5)ccc34)cc2O)cc1.Cl [GW440146],%Inh,ANKK1; [1],33%
same,%Inh,ARK5; [1],0%
same,%Inh,ASK1; [1],0%
same,%Inh,ASK2; [1],0%
same,%Inh,AURKA; [1],29%
same,%Inh,AURKB; [1],80%
same,%Inh,AURKC; [1],90.1%
same,%Inh,AXL; [1],0%
same,%Inh,BIKE; [1],39%
same,%Inh,BLK; [1],98.4%
same,%Inh,BMPR1A; [1],0%
same,%Inh,BMPR1B; [1],0%
same,%Inh,BMPR2; [1],0%
same,%Inh,BMX; [1],14%
same,%Inh,BRAF; [1],0%
same,%Inh,BRK; [1],29%
same,%Inh,BRSK1; [1],0%
same,%Inh,BRSK2; [1],0%
same,%Inh,BTK; [1],46%
same,%Inh,BUB1; [1],54%
Cc1cccc(-c2nc(Nc3ccc4[nH]ncc4c3)c3ccccc3n2)n1 [GW857175],%Inh,ANKK1; [1],0%
same,%Inh,ARK5; [1],1%
same,%Inh,ASK1; [1],0%
same,%Inh,ASK2; [1],13%
same,%Inh,AURKA; [1],0%
same,%Inh,AURKB; [1],3%
same,%Inh,AURKC; [1],22%
same,%Inh,AXL; [1],26%
same,%Inh,BIKE; [1],33%
same,%Inh,BLK; [1],3%
same,%Inh,BMPR1A; [1],60%
same,%Inh,BMPR1B; [1],34%
same,%Inh,BMPR2; [1],18%
same,%Inh,BMX; [1],15%
same,%Inh,BRAF; [1],16%
same,%Inh,BRK; [1],2%
same,%Inh,BRSK1; [1],0%
same,%Inh,BRSK2; [1],0%
same,%Inh,BTK; [1],10%
same,%Inh,BUB1; [1],65%
CC(=O)Nc1nc2cnc(Nc3cc(NC(=O)c4cccc(CCC#N)c4)ccc3C)nc2s1,%Inh,ANKK1; [1],0%
same,%Inh,ARK5; [1],7%
same,%Inh,ASK1; [1],0%
same,%Inh,ASK2; [1],16%
same,%Inh,AURKA; [1],12%
same,%Inh,AURKB; [1],18%
same,%Inh,AURKC; [1],7%
same,%Inh,AXL; [1],0%
same,%Inh,BIKE; [1],10%
same,%Inh,BLK; [1],0%
same,%Inh,BMPR1A; [1],0%
same,%Inh,BMPR1B; [1],0%
same,%Inh,BMPR2; [1],16%
same,%Inh,BMX; [1],7%
same,%Inh,BRAF; [1],97.7%
same,%Inh,BRK; [1],0%
same,%Inh,BRSK1; [1],0%
same,%Inh,BRSK2; [1],11%
same,%Inh,BTK; [1],32%
same,%Inh,BUB1; [1],14%
CS(=O)(=O)c1ccc(-c2c(-c3ncn[nH]3)sc(N3CCOCC3)c2C#N)cc1,%Inh,ANKK1; [1],0%
same,%Inh,ARK5; [1],1%
same,%Inh,ASK1; [1],0%
same,%Inh,ASK2; [1],0%
same,%Inh,AURKA; [1],22%
same,%Inh,AURKB; [1],0%
same,%Inh,AURKC; [1],2%
same,%Inh,AXL; [1],0%
same,%Inh,BIKE; [1],6%
same,%Inh,BLK; [1],8%
same,%Inh,BMPR1A; [1],17%
same,%Inh,BMPR1B; [1],4%
same,%Inh,BMPR2; [1],12%
same,%Inh,BMX; [1],0%
same,%Inh,BRAF; [1],12%
same,%Inh,BRK; [1],0%
same,%Inh,BRSK1; [1],100%
same,%Inh,BRSK2; [1],32%
same,%Inh,BTK; [1],0%
same,%Inh,BUB1; [1],29%
O=C(Nc1n[nH]c2nc(-c3nccs3)c(Br)cc12)C1CC1 [SB-742251],%Inh,ANKK1; [1],0%
same,%Inh,ARK5; [1],0%
same,%Inh,ASK1; [1],4%
same,%Inh,ASK2; [1],21%
same,%Inh,AURKA; [1],0%
same,%Inh,AURKB; [1],31%
same,%Inh,AURKC; [1],13%
same,%Inh,AXL; [1],15%
same,%Inh,BIKE; [1],36%
same,%Inh,BLK; [1],0%
same,%Inh,BMPR1A; [1],0%
same,%Inh,BMPR1B; [1],0%
same,%Inh,BMPR2; [1],63%
same,%Inh,BMX; [1],0%
same,%Inh,BRAF; [1],13%
same,%Inh,BRK; [1],2%
same,%Inh,BRSK1; [1],95.3%
same,%Inh,BRSK2; [1],90%
same,%Inh,BTK; [1],26%
same,%Inh,BUB1; [1],48%
Cc1cc(N2Cc3ccccc3C2)nc(Nc2ccc(S(=O)(=O)N3CCOCC3)cc2)n1.Cl [GSK1669917],%Inh,ANKK1; [1],24%
same,%Inh,ARK5; [1],0%
same,%Inh,ASK1; [1],0%
same,%Inh,ASK2; [1],0%
same,%Inh,AURKA; [1],0%
same,%Inh,AURKB; [1],0%
same,%Inh,AURKC; [1],0%
same,%Inh,AXL; [1],0%
same,%Inh,BIKE; [1],9%
same,%Inh,BLK; [1],16%
same,%Inh,BMPR1A; [1],0%
same,%Inh,BMPR1B; [1],0%
same,%Inh,BMPR2; [1],0%
same,%Inh,BMX; [1],11%
same,%Inh,BRAF; [1],0%
same,%Inh,BRK; [1],38%
same,%Inh,BRSK1; [1],0%
same,%Inh,BRSK2; [1],0%
same,%Inh,BTK; [1],0%
same,%Inh,BUB1; [1],21%
CC(C)(C)c1ccc(C(=O)Nc2cn3cc(-c4cccnc4)ccc3n2)cc1,%Inh,ANKK1; [1],11%
same,%Inh,ARK5; [1],14%
same,%Inh,ASK1; [1],94.9%
same,%Inh,ASK2; [1],0%
same,%Inh,AURKA; [1],0%
same,%Inh,AURKB; [1],34%
same,%Inh,AURKC; [1],19%
same,%Inh,AXL; [1],25%
same,%Inh,BIKE; [1],8%
same,%Inh,BLK; [1],8%
same,%Inh,BMPR1A; [1],34%
same,%Inh,BMPR1B; [1],0%
same,%Inh,BMPR2; [1],1%
same,%Inh,BMX; [1],25%
same,%Inh,BRAF; [1],0%
same,%Inh,BRK; [1],0%
same,%Inh,BRSK1; [1],6%
same,%Inh,BRSK2; [1],25%
same,%Inh,BTK; [1],0%
same,%Inh,BUB1; [1],8%
